Assay results from PubChem BioAssay (Tox21).
Where “and” joins values, the source holds several entries; their conditions need not be identical. Identical values can stand only once. Results filed as inconclusive are left out. Entries that show only a call come without a potency. Calls of active or inactive are those of the source. Unless noted, calls come from the whole dose curve; as a rule, active = well fitted cell-killing curve with a large enough effect in the repeat runs; inconclusive = weak or mixed curves; inactive = no such curve, though single readings can be large or run the other way.

Biological target: Peroxisome proliferator-activated receptor delta (Homo sapiens) (UniProt Q03181)
Sequence (Q03181 whole entry, looked up): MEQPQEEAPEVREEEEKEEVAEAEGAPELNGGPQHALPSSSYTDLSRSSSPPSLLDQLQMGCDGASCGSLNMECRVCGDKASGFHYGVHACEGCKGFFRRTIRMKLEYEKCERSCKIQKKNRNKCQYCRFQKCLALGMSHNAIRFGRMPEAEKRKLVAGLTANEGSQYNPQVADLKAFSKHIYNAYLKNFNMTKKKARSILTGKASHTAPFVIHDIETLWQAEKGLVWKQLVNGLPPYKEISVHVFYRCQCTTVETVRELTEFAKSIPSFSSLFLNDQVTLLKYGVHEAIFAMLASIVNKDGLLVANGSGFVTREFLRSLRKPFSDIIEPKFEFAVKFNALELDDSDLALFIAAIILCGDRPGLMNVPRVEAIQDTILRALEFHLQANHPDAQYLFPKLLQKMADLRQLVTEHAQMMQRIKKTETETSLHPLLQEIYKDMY
Experiment: qHTS assay to identify small molecule agonists of the peroxisome proliferator-activated receptor delta (PPARd) signaling pathway (AID 743212; calls by dose curve;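 note: HEK293H cells with PPARd UAS beta-lactamase reporter GeneBLAzer system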)
Settings: HEK293H PPARd-UAS-bla, beta-lactamase FRET ratio, 17 h; series mostly up to 62.6 µM
Summary of the method: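 Steps: seed PPARd-bla HEK293H cells; incubate 5 h, 37 C, 5% CO2; add compounds in DMSO; incubate, 37 C; add LiveBLAzer B/G FRET substrate; hold 2 h at room temperature; measure fluorescence.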

SMILES | outcome
Nc1ncn([C@@H]2O[C@H](CO)[C@@H](O)[C@H]2O)c(=O)n1 | inactive
CN(C)c1nc(N(C)C)nc(N(C)C)n1 | inactive
CN(C)CCN(Cc1cccs1)c1ccccn1 | inactive
CC(C)(C)NC(=O)[C@H]1CC[C@H]2[C@@H]3CC[C@H]4NC(=O)C=C[C@]4(C)[C@H]3CC[C@]12C | inactive
CC(=O)Oc1ccccc1C(=O)Nc1ncc([N+](=O)[O-])s1 | inactive
c1cc(-c2ccncc2)ccn1 | inactive
NC=O | inactive
COC(=O)C1=C(C)NC(C)=C(C(=O)OCCN(C)Cc2ccccc2)C1c1cccc([N+](=O)[O-])c1 (stereo not drawn) | inactive
O=C(Nc1ccc(Cl)cc1)Nc1ccc(Cl)c(Cl)c1 | inactive
COC(C)COC(C)COC(C)CO (stereo not drawn) | inactive
Nc1ncnc2nc[nH]c12 | inactive
OCCO | inactive
Cc1c(C(N)=O)cc([N+](=O)[O-])cc1[N+](=O)[O-] | inactive
COc1ccc(C(=O)CC(=O)c2ccc(C(C)(C)C)cc2)cc1 | inactive
CCC(C)c1ccccc1O (stereo not drawn) | inactive
Nc1ccccc1N | inactive
CC(=O)C1(C)CC2=C(CCCC2(C)C)CC1C (stereo not drawn) | inactive
OC1CCCCCCCCCCC1 | inactive
Cc1c(OCC(F)(F)F)ccnc1CS(=O)c1nc2ccccc2[nH]1 (stereo not drawn) | inactive
O=CCCCC=O | inactive
NNc1ccc(C(=O)O)cc1 | inactive
O=Cc1ccccc1O | inactive
Cc1cc2nc3c(=O)[nH]c(=O)nc-3n(C[C@H](O)[C@H](O)[C@H](O)CO)c2cc1C | inactive
CC(=O)O[C@]1(C(C)=O)CC[C@H]2[C@@H]3C=C(Cl)C4=CC(=O)[C@@H]5C[C@@H]5[C@]4(C)[C@H]3CC[C@@]21C | inactive

System: not listed separately
Experiment: qHTS assay to identify small molecule antagonists of the peroxisome proliferator-activated receptor delta (PPARd) signaling pathway - cell viability counter screen (AID 743213); note: nearly all actives have a fitted effect of over 50% in size; note: potency is the fitted concentration of half-maximal effect
Settings: PPARd-bla HEK293H viability, CellTiter-Glo luminescence, 17 h; series mostly up to 62 µM
Summary of the method: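 Cytotoxicity counter screen: CellTiter-Glo luminescence read 30 min after addition, in the same wells as the reporter assay. There, PPARd UAS-bla HEK293H cells (3000/well) were treated 17 h at 37 C with compound and 300 nM L165041.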

SMILES | Potency
C#C[C@]1(O)CC[C@H]2[C@@H]3CCC4=Cc5oncc5C[C@]4(C)[C@H]3CC[C@@]21C | inactive
CN(C)CCN(Cc1cccs1)c1ccccn1 | inactive
CC(C)(C)NC(=O)[C@H]1CC[C@H]2[C@@H]3CC[C@H]4NC(=O)C=C[C@]4(C)[C@H]3CC[C@]12C | inactive
COC(=O)Nc1nc2ccc(S(=O)c3ccccc3)cc2[nH]1 (stereo not drawn) | inactive
c1cc(-c2ccncc2)ccn1 | inactive
COC(=O)C1=C(C)NC(C)=C(C(=O)OCCN(C)Cc2ccccc2)C1c1cccc([N+](=O)[O-])c1 (stereo not drawn) | 48.7 µM (active) and 26.6 µM (active)
c1ccc2cc(Nc3ccc(Nc4ccc5ccccc5c4)cc3)ccc2c1 | inactive
COC(C)COC(C)COC(C)CO (stereo not drawn) | inactive
Nc1ccc(Nc2ccccc2)cc1 | inactive
Nc1ncnc2nc[nH]c12 | inactive
OCCO | inactive
O=C1OC2(c3cc(Br)c(O)c(Br)c3Oc3c2cc(Br)c(O)c3Br)c2c(Cl)c(Cl)c(Cl)c(Cl)c21 | inactive
Cc1c(C(N)=O)cc([N+](=O)[O-])cc1[N+](=O)[O-] | inactive
CCC(C)c1ccccc1O (stereo not drawn) | inactive
CC(=O)C1(C)CC2=C(CCCC2(C)C)CC1C (stereo not drawn) | inactive
CCCCc1oc2ccccc2c1C(=O)c1cc(I)c(OCCN(CC)CC)c(I)c1 | 15.6 µM (active) and 23.7 µM (active)
O=C(c1ccccc1)c1ccccc1O | inactive
O=CCCCC=O | inactive
NNc1ccc(C(=O)O)cc1 | inactive
O=Cc1ccccc1O | inactive
Cc1cccc(N(C)C(=S)Oc2ccc3ccccc3c2)c1 | inactive
COc1cccc2c1C(=O)c1c(O)c3c(c(O)c1C2=O)C[C@@](O)(C(=O)CO)C[C@@H]3O[C@H]1C[C@H](N)[C@H](O)[C@H](C)O1 | inactive
CN(C)C(=N)N=C(N)N | inactive
CC(=O)O[C@]1(C(C)=O)CC[C@H]2[C@@H]3C=C(Cl)C4=CC(=O)[C@@H]5C[C@@H]5[C@]4(C)[C@H]3CC[C@@]21C | inactive
